# Laboratory results: PubChem BioAssay (NCI)
# The panel holds about 83,000 compounds, 20% with a hit somewhere; the sample as a whole holds those more often.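 Cells were grown in 96-well plates and exposed to the test compound at a single concentration for 48 hours; results are reported as percent growth, with values below 10 considered active.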 Values without a mark were called inactive. Active and inactive are the calls of the source.
# System: HL-60(TB) leukemia
# Experiment: NCI-60 one-dose screen, 48 h (100 = growth as untreated, 0 = no growth, -100 = all killed)
# Settings: 10 µM unless noted
row,SMILES,growth
1,O=C1c2ccccc2Cc2cccc(Cl)c21,39.5%
2,COc1ccc(C2=NN(C(N)=S)C(c3ccc4c(c3)OCO4)C2)cc1 (configuration not stated),30.4%
3,OC(CCC(O)(c1ccccc1)c1ccccc1)(c1ccccc1)c1ccccc1,-21.7% (active)
4,O=[N+]([O-])c1cccc(-c2nc3sccn3c2-c2ccnc(NCCCNS(=O)(=O)c3ccc(C(F)(F)F)cc3)n2)c1,0.27% (active)
5,CC1=NN(c2ccccc2)C(=O)/C1=C\N1CC(=O)NC1=S,103%
6,COc1ccc(-c2nnc3n(C)c(=O)c4ccccc4n23)cc1O,-22% (active)
7,CCOc1cccnc1/C=N/NC(N)=S,-17% (active)
8,COc1ccc(C=Nc2c(C(=O)Nc3cccc(Cl)c3C)sc3nc(C)c(C(=O)/C=C/c4ccc(OC)cc4)cc23)cc1,9.38% (active)
9,C/C(=N/N=C(N)N)c1ccc(Cl)cc1,171%
10,COc1cc2ncnc3c2cc1OCCCCCN(C)Cc1ccc(Br)cc1N3,33.7%
11,O=C(NC(CSSCC(NC(=O)c1ccccc1)C(=O)O)C(=O)O)c1ccccc1 (configuration not stated),60.7%
12,COc1ccc(-c2cc(-c3cccc(NS(C)(=O)=O)c3)nc(N)c2C#N)cc1,0.807% (active)
13,CCN(CC)CCCCCCNc1cccc2cc(Br)cnc12,-51.7% (active)
14,COc1ccc2nc3cc(Cl)ccc3c(NCCCCCN3CCCCC3)c2c1,-42.2% (active)
15,O=C1C=Cc2ccccc2/C1=C/c1[nH]c(=O)[nH]c1O,43.3%
16,Oc1ccccc1/C=N/N1CCCCCC1,86.7%
17,CC12CCC3C4(C)COC(c5ccccc5Cl)OC4CCC3(C)C1CC(C1=CCOC1=O)O2 (configuration not stated),26.2%
18,O=C(Nc1cc(C(F)(F)F)cc(C(F)(F)F)c1)Nc1ccc(OCc2nnc(-c3ccc(Cl)cc3)o2)c(F)c1,5.4% (active)
19,C=C(C[n+]1ccccc1)[C@@H]1CC[C@]2(C(=O)OC)CC[C@]3(C)[C@H](CC[C@@H]4[C@@]5(C)CC[C@H](O)C(C)(C)[C@@H]5CC[C@]43C)[C@@H]12,93.5%
20,Cc1n[nH]c2ccc(Br)cc2c1=O,94.3%
21,NC(=O)c1ccc(C2C3=C(CCCC3=O)OC3=C2C(=O)c2ccccc2C3=O)cc1 (configuration not stated),-30.4% (active)
22,FC(F)(F)c1cn(CC2CNC2)c2ncnc(Cl)c12,73.5%
23,O=C(O)CC(C(=O)O)/C(=C\c1ccccc1)c1ccccc1 (configuration not stated),107%
24,CN1C(=O)N(C)C2C1NN=c1s/c(=C\c3ccc(F)cc3)c(=O)n12 (configuration not stated),-22.4% (active)
25,O=S(=O)(Cc1ccccc1)c1ccccc1,96.5%
26,O=[N+]([O-])/C(=C/c1ccccc1)c1ccccc1,85.6%
27,COc1ccc(CCN2C(=O)/C(=C/c3ccc(C4Oc5ccccc5C5CC(c6cccc(OC)c6)=NN54)cc3)SC2=S)cc1 (configuration not stated),99.5%
